The results in this text go back to PubChem BioAssay (NCI).

About 83,000 compounds went through this panel and 20% of them were active in at least one assay; those are over-represented in the sample as a whole.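 Treatment: one concentration, 48 hours, 96-well format. Scoring: percent growth, with anything below 10 considered active.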 A number with no mark means an inactive call. Activity calls are given as the source filed them.

Test systems include DU-145 prostate; K-562 leukemia; MALME-3M melanoma; MDA-MB-231 breast; RXF 393 renal; SF-268 CNS; SF-295 CNS; SF-539 CNS; UACC-257 melanoma; M14 melanoma.
Holding throughout (assay): NCI-60 one-dose screen, 48 h (100 = growth as untreated, 0 = no growth, -100 = all killed)
Common to all, as to details: 10 µM unless noted

As to `Cc1ccc(-c2nc(C#N)c(S(=O)(=O)N(C)C)o2)cc1`, the growth is 103% with DU-145 prostate; 12.3% in the test on K-562 leukemia; 52.6% in the test on MALME-3M melanoma; 88.1% with MDA-MB-231 breast; 105% in the test on RXF 393 renal; 104% with SF-268 CNS. Further, the growth in the test with SF-295 CNS was 100%; in the test on SF-539 CNS, 102%; in the test on UACC-257 melanoma, 94.8%; in the test with M14 melanoma, 64.3%.
As for `CCCCCCCCCCCCCCCCCCn1cc(COc2ccc(C=O)cc2)nn1`, the growth in the test on DU-145 prostate was 92.4%; with K-562 leukemia it was 85.9%; in the test with MALME-3M melanoma it was 106%; with MDA-MB-231 breast it was 110%; in the test on RXF 393 renal it was 113%; in the test with SF-268 CNS, 93.7%. Also, the growth with SF-295 CNS was 98.7%; in the test with SF-539 CNS it was 98.5%; with UACC-257 melanoma it was 109%; in the test with M14 melanoma, 92.8%.
Regarding `CC[C@@H]1NC(=O)[C@H]([C@H](O)[C@H](C)C/C=C/c2ccc(CN3C(=O)C(C)=C(C)C3=O)cc2)N(C)C(=O)[C@H](C(C)C)N(C)C(=O)[C@H](CC(C)C)N(C)C(=O)[C@H](CC(C)C)N(C)C(=O)[C@@H](C)NC(=O)[C@H](C)NC(=O)[C@H](CC(C)C)N(C)C(=O)[C@H](C(C)C)NC(=O)[C@H](CC(C)C)N(C)C(=O)CN(C)C1=O`, the growth is 73.9% in the test with DU-145 prostate; 70% in the test on K-562 leukemia; 88.2% in the test with MALME-3M melanoma; 71.5% with MDA-MB-231 breast; 80% in the test with RXF 393 renal; 71% in the test with SF-268 CNS. The growth in the test with SF-295 CNS is 69.4%; in the test with SF-539 CNS, 86.9%; in the test with UACC-257 melanoma, 69.4%; in the test with M14 melanoma it was 60%.
On to `COc1ccc(-c2cc(-c3cccc(Cl)c3)c(C#N)c(=O)[nH]2)c(OC)c1`, for which the growth is 97.3% with DU-145 prostate; 98.2% in the test on K-562 leukemia; 93.7% in the test with MALME-3M melanoma; 102% with MDA-MB-231 breast; 90.8% in the test on RXF 393 renal; 90% with SF-268 CNS. The growth was 98.2% in the test on SF-295 CNS, 92.6% in the test on SF-539 CNS, 102% in the test on UACC-257 melanoma and 98.2% in the test with M14 melanoma.
Take `CC[C@H](C)[C@H](NC(=O)[C@H](CCCCN)NC(=O)[C@H](CCCCN)NC(=O)[C@@H](NC(=O)[C@@H](NC(=O)[C@@H](N)Cc1cnc[nH]1)[C@@H](C)CC)[C@@H](C)CC)C(=O)N[C@@H](CCCNC(=N)N)C(=O)N[C@H](C(=O)N[C@@H](Cc1c[nH]c2ccccc12)C(=O)N[C@@H](Cc1ccc(O)cc1)C(=O)N[C@@H](CCCNC(=N)N)C(=O)N[C@@H](CCCCN)C(=O)N[C@@H](C)C(=O)N[C@@H](Cc1c[nH]c2ccccc12)C(=O)N[C@@H](Cc1cnc[nH]1)C(=O)N[C@H](C(=O)N[C@@H](CC(C)C)C(=O)NCC(=O)N[C@@H](CCCCN)C(=O)N[C@H](C(N)=O)C(C)C)C(C)C)[C@@H](C)O`: the growth in the test on DU-145 prostate is 30.7%; in the test with K-562 leukemia it was 67.9%; with MALME-3M melanoma, 4.7% (active); in the test on MDA-MB-231 breast, 10.9%; in the test on RXF 393 renal it was 23.4%; in the test with SF-268 CNS, -12.7% (active). Besides, the growth in the test on SF-295 CNS is 24.5%; in the test on SF-539 CNS, -12.2% (active); in the test with UACC-257 melanoma it was 67.8%; with M14 melanoma, -12% (active).
With `COc1ccc(/C(C)=C(\c2ccc(OCCN3CCOCC3)cc2)c2ccc(OC(=O)C3CCCCC3)cc2)cc1`, the growth in the test with DU-145 prostate was 95.7%; with K-562 leukemia it was 89.2%; in the test with MALME-3M melanoma, 97.7%; with MDA-MB-231 breast, 111%; in the test with RXF 393 renal it was 121%; with SF-268 CNS it was 101%. The growth with SF-295 CNS was 103%; with SF-539 CNS, 94.7%; in the test with UACC-257 melanoma, 112%; in the test with M14 melanoma, 102%.
On to `O=C1c2cc3c(cc2-c2c1c1ccc(Cl)cc1c(=O)n2CCCn1ccnc1)OCO3`, for which the growth in the test on DU-145 prostate is -42.2% (active); with K-562 leukemia, 1.87% (active); in the test with MALME-3M melanoma, -24.6% (active); in the test on MDA-MB-231 breast it was 46.4%; in the test on RXF 393 renal, -36.7% (active); with SF-268 CNS it was 8.11% (active). In addition, the growth in the test with SF-295 CNS is -10.1% (active); in the test on SF-539 CNS, -50.3% (active); in the test with UACC-257 melanoma, -3.1% (active); in the test with M14 melanoma, -28.6% (active).
For `C#CCOCC1CN(C)C(=O)O1` (stereo not given), the growth with DU-145 prostate was 107%; in the test with K-562 leukemia it was 101%; with MALME-3M melanoma it was 110%; in the test with MDA-MB-231 breast it was 110%; in the test with RXF 393 renal it was 131%; with SF-268 CNS, 113%. Moreover, the growth was 105% in the test on SF-295 CNS, 102% in the test with SF-539 CNS, 104% in the test on UACC-257 melanoma and 107% in the test with M14 melanoma.
Turning to `N#C/C(=C\c1ccccc1Cl)c1cc2ccccc2[nH]1`, the growth with DU-145 prostate is 100%; in the test on K-562 leukemia it was 70.5%; with MALME-3M melanoma, 92.8%; in the test with MDA-MB-231 breast, 68.7%; with RXF 393 renal it was 102%; in the test on SF-268 CNS, 96.3%. Moreover, the growth was 93.9% with SF-295 CNS, 89.4% in the test with SF-539 CNS, 94.2% in the test with UACC-257 melanoma and 91.8% with M14 melanoma.
For `NCCOCCOc1ccccc1`, the growth with DU-145 prostate is 101%; in the test with K-562 leukemia, 108%; in the test on MALME-3M melanoma it was 97.8%; in the test on MDA-MB-231 breast, 114%; in the test with RXF 393 renal, 124%; with SF-268 CNS, 97.8%. Also, the growth in the test on SF-295 CNS is 103%; in the test on SF-539 CNS it was 108%; with UACC-257 melanoma, 106%; in the test on M14 melanoma, 102%.
`Cc1cc(N2CCN(CC(=O)Nc3ccc4c(ccn4Cc4ccccc4)c3)CC2)nc(N2CCCCCC2)n1`: the growth was 71.5% in the test with DU-145 prostate; 14.8% with K-562 leukemia; 18.2% in the test with MALME-3M melanoma; 28.2% with MDA-MB-231 breast; 28.7% in the test on RXF 393 renal; 72.9% in the test on SF-268 CNS. Moreover, the growth was 44.4% with SF-295 CNS, 69.4% with SF-539 CNS, 42.8% in the test with UACC-257 melanoma and -7.84% (active) in the test with M14 melanoma.
